In PubChem BioAssay (NCI):
This is part of a sample that, as a whole, favours compounds with a hit. Of some 83,000 tested, about 20% had one in any assay.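 Step 1: grow cells in 96-well plates. Step 2: add test compound at a single concentration. Step 3: incubate 48 h. Step 4: record percent growth.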 Values without a mark were called inactive. Calls of active or inactive are those of the source. How the source made its calls: active means growth percent below 10; inactive means the rest.

How the values were obtained:
Assay in all cases: NCI-60 one-dose screen, 48 h (100 = growth as untreated, 0 = no growth, -100 = all killed)
Details in all cases: 10 µM unless noted
DU-145 prostate = test system: DU-145 prostate
K-562 leukemia = test system: K-562 leukemia
MALME-3M melanoma = test system: MALME-3M melanoma
MDA-MB-231 breast = test system: MDA-MB-231 breast
RXF 393 renal = test system: RXF 393 renal
SF-268 CNS = test system: SF-268 CNS
SF-295 CNS = test system: SF-295 CNS
SF-539 CNS = test system: SF-539 CNS
UACC-257 melanoma = test system: UACC-257 melanoma

Row | Compound | growth (DU-145 prostate) | growth (K-562 leukemia) | growth (MALME-3M melanoma) | growth (MDA-MB-231 breast) | growth (RXF 393 renal) | growth (SF-268 CNS) | growth (SF-295 CNS) | growth (SF-539 CNS) | growth (UACC-257 melanoma)
1 | C=CCOC(=O)C1=C(C)N(CC)C(=O)N(CC)C1c1c(Cl)n(C)c2ccccc12 (stereo unspecified) | 99.4% | 93% | 96.2% | 80.6% | 98.3% | 87.3% | 69.3% | 88.2% | 89.9%
2 | CSc1nc(CC(C)C)c(C#N)c(=O)n1C | 70.7% | 68.8% | 58.4% | 47.3% | 58.7% | 65.7% | 73.9% | 75.9% | 78.6%
3 | NC(=N\N=C/c1ccc(Cl)cc1Cl)/C(N)=N\N=C/c1ccc(Cl)cc1Cl | 90.6% | 80.6% | 88.3% | 71.1% | 83.6% | 89.7% | 60% | 43.5% | 118%
4 | N#C/C(=C/C=C/c1ccccc1)S(=O)c1ccccc1 (stereo unspecified) | -89.5% (active) | 5.48% (active) | -30.2% (active) | -54.2% (active) | -84% (active) | -31.3% (active) | -28.8% (active) | -74.5% (active) | -33.9% (active)
5 | COc1ccc(-c2cn(Cc3ccc4c(Br)cc(Br)c(O)c4n3)nn2)cc1 | 89.7% | 39.1% | 82.7% | 93.9% | 91.8% | 91.3% | 104% | 101% | 87.9%
6 | Cc1nc2cccc(NCc3ccc(C(=O)NO)cc3)c2c(=O)n1-c1ccccc1 | 26.7% | 18.7% | 35.3% | 48.2% | 28.2% | 54% | 16% | 15.1% | 53.4%
7 | N#Cc1c(-c2ccc(F)cc2)cc(-c2cccc(Cl)c2)[nH]c1=O | 73.9% | 56.2% | 70.1% | 60.7% | 51.7% | 41.9% | 71.4% | 9.45% (active) | 93.8%
8 | C#C[C@]1(O)CC[C@H]2[C@@H]3CC=C4c5sc(-c6ccccc6)nc5CC[C@]4(C)[C@H]3CC[C@@]21C | 96.1% | 17.6% | 97.5% | 89% | 32.3% | 83.4% | 41.4% | 31.6% | 84.6%
9 | CCOC(=O)c1c(C)c2c(n1Cc1ccccc1)CSc1cc(C#N)c(=O)[nH]c1-2 | 83.9% [100 µM] | 75.5% [100 µM] | 55% [100 µM] | 54.8% [100 µM] | 26.6% [100 µM] | 67.5% [100 µM] | 43.6% [100 µM] | 52.6% [100 µM] | 121% [100 µM]
10 | COc1cc(/C=C2\C(=O)N(CCOc3cc(O)c4c(=O)cc(-c5ccccc5)oc4c3)c3ccccc32)cc(OC)c1O | 94% | 22.6% | 77.6% | 64.2% | 85.9% | 70.6% | 86.6% | 69.9% | 104%
11 | CCN1C(=O)N(CC)C2C1NC(=S)N2/N=C/C=C/c1ccccc1 (stereo unspecified) | 7.35% (active) | 10.9% | 53.7% | 18.5% | 18.8% | 20.8% | 3.58% (active) | -13.8% (active) | 55.1%
12 | Nc1c(C(=O)c2ccc(Cl)cc2)sc(Nc2ccccc2)c1-c1nc2ccccc2s1 | 25.5% | 55.2% | 20.7% | 18.8% | 72.8% | 45.5% | -24.4% (active) | 43.2% | 58.8%
13 | O=C(/C=C\c1ccc(O)c(O)c1)c1ccccc1O | 94.4% | 73.4% | 97.4% | 69.3% | 42.8% | 69.5% | 99.7% | 59.3% | 86.1%
14 | Cc1nc2sc(C(=O)Nc3ccccc3)c(N)c2cc1C(O)c1ccccc1 (stereo unspecified) | 18.1% | 7.04% (active) | 60.8% | 16.7% | 40% | 47.9% | 4.69% (active) | -5.44% (active) | 72.5%
15 | CCCNNC(=O)c1ccc(CNC(=O)/C=C/c2ccccc2)cc1 | 37% [2.5 µM] | 15% [2.5 µM] | 30.1% [2.5 µM] | 55.7% [2.5 µM] | 1.56% [2.5 µM] (active) | 52.6% [2.5 µM] | 33.3% [2.5 µM] | 44.2% [2.5 µM] | 24.1% [2.5 µM]
16 | C(CCCSC1=NCCN1)CCSC1=NCCN1 | 109% | 116% | 104% | 103% | 104% | 106% | 108% | 101% | 98.5%
17 | COc1ccc(S(=O)(=O)N(C)c2oc(-c3ccc(Cl)cc3)nc2C#N)cc1 | 97.9% | 20.3% | 68.9% | 87% | 80.1% | 82.7% | 91.9% | 82.9% | 86.7%
18 | FC(F)(F)c1cccc(-c2nnn(Cc3cc(-c4cccc(Cl)c4)no3)n2)c1 | 113% | 113% | 97.5% | 117% | 109% | 99.1% | 111% | 102% | 96.3%
19 | COc1ccccc1-c1nc2ccc3[nH]ncc3c2c2c1CCCC2 | 73.5% | 83.3% | 99.2% | 62.4% | 51.2% | 55.6% | 70.5% | 50.5% | 86.4%
20 | COc1ccc(Cn2cc3c(c2)-c2oncc2CC3)cc1 | 176% | 20.6% | 83.2% | 70.5% | 75.8% | 136% | 58.6% | 48% | 85.9%
21 | CN1C(=O)N(C)C2C1NN=c1s/c(=C\c3ccc(F)cc3)c(=O)n12 (stereo unspecified) | 58.5% | 11.4% | 31.5% | 29.4% | 38.5% | 58.7% | 28.8% | 29.7% | 1.68% (active)
22 | COc1cc(C2=Nc3c(N)nc(N)nc3NC(c3cccc(Nc4ccnc5cc(C(F)(F)F)ccc45)c3)C2)cc(OC)c1OC (stereo unspecified) | 89.6% | 21.5% | 90.6% | 57.8% | 45.1% | 63.3% | 82.5% | 79.3% | 77.7%
23 | Cc1ccc(Nc2oc(-c3ccccc3)nc2[P+](c2ccccc2)(c2ccccc2)c2ccccc2)cc1 | -19.4% (active) | 0.645% (active) | -61.6% (active) | -83.5% (active) | -69.1% (active) | 10.6% | -85.5% (active) | -60.7% (active) | -42.5% (active)
24 | CN(C)CC1C(=O)O[C@H]2[C@H]1CC/C(COC(=O)NCc1ccc(Cn3c(=O)sn(CCCI)c3=O)cc1)=C\CC[C@@]1(C)O[C@@H]21 (stereo partly specified) | -69.8% (active) | -0.241% (active) | -75.6% (active) | 60.4% | -87% (active) | 57.7% | 96.8% | 24.4% | -39.8% (active)
25 | c1ccc2c(-c3cnn4cc(-c5ccc(N6CCNCC6)cc5)cnc34)ccnc2c1 | -83.4% (active) | -23.6% (active) | -89.5% (active) | -67.8% (active) | -77.5% (active) | -62.3% (active) | -93.5% (active) | -95.4% (active) | -72.1% (active)
26 | O=C(Nc1ncc(Cc2ccccc2)s1)c1ccc2c(c1)OCCO2 | 15.2% | 8.32% (active) | 57.9% | 39.2% | 10.2% | 43.2% | 11.9% | -10.4% (active) | 45.1%
27 | CCOC(=O)c1ccc2c(c1)c1c(C)c3cnccc3c(C)c1n2C | -17% (active) | 0.0057% (active) | -91.3% (active) | -55.9% (active) | -83% (active) | -15.9% (active) | -24.3% (active) | -95.8% (active) | -42.2% (active)
28 | CC1=C2[C@@H](CC1)[C@]1(C)O[C@@](C(C)C)(C[C@H]1OC(=O)CO)[C@H]2OC(=O)CCCc1ccccc1 | 75.8% | 53.9% | 57.3% | 88.2% | 86.2% | 73.4% | 78.5% | 96.6% | 85.1%
29 | Cc1ccc(C23CCC(=O)N2CCc2cncn23)cc1 (stereo unspecified) | 105% | 112% | 109% | 113% | 87% | 114% | 102% | 101% | 100%
